Pf growth 96h = P. falciparum growth inhibition at 96 hours; AID 504834; hit rate 6.9% among 320,000; Potency, µM (highest dose often 28.7 µM), for the others: top-dose activity change, negative = inhibition, hits mostly inhibitors; P. falciparum luciferase reporter growth, 96 h; note: % is set by controls: 0 for no effect and ±100 for the full control effect
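Compounds incubated with erythrocytes infected by luciferase-expressing P. falciparum (2% hematocrit, 0.05% parasitemia final) for 96 hours, 37 C in 5% CO2. Growth inhibition scored as decreased luciferase luminescence.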
Pf growth 48h = inhibits P. falciparum growth in the first generation, 48 h; P. falciparum luciferase growth in erythrocytes, 48 h; hit rate 5.9% among 310,000; Potency, µM (highest dose often 28.7 µM), for the others: top-dose activity change, negative = inhibition, hits mostly inhibitors; note: % is set by controls: 0 for no effect and ±100 for the full control effect
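Compounds are pin-transferred into medium, infected erythrocytes (2% hematocrit, 0.1% parasitemia final) are added, and plates sit one parasite generation at 37 C in 5% CO2. Detection reagent is then added and luminescence measured.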
NS1 inh = blocks influenza NS1 protein function; Potency, µM (top dose mostly 46.1 µM), for inactives: at the top dose activity, positive = more growth; hit rate 0.4% among 270,000; AID 2326; calls by dose curve; note: actives are rising curves; nearly all actives have a fitted effect of over 50% in size
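S. cerevisiae expressing influenza A NS1, grown in glucose, washed, then diluted 1:100 into pH 6.0 -URA galactose medium with 23 nl compound. Growth recovery read as OD600; NS1-free strain serves as control.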
Vaccinia mCherry = vaccinia inhibition (mCherry reporter). Vaccinia virus mCherry reporter infection, fluorescence. hit rate 0.63% among 310,000. Potency, µM (doses to about 36.5 µM), without a hit: top-dose activity change, negative = inhibition, usual class: inhibitors; calls by dose curve; tested in A549 cells; note: % is set by controls: 0 for no effect and ±100 for the full control effect; nearly all actives have a fitted effect of over 35% in size
Vaccinia Venus = inhibitors of vaccinia virus (Venus reporter). Vaccinia virus Venus reporter expression, fluorescence. Potency, µM (series often up to 36.5 µM), for inactives: top-dose activity change, negative = inhibition, hits mostly inhibitors. hit rate 0.46% among 330,000; calls by dose curve; tested in A549 cells; note: % is set by controls: 0 for no effect and ±100 for the full control effect; nearly all actives have a fitted effect of over 30% in size
HCV inh = HCV inhibition | Huh7.5.1 HCVcc-Cre infection, luciferase reporter, 44 h | Potency, µM (series often up to 41.8 µM), for inactives: top-dose activity change, negative = inhibition, actives largely listed as inhibitors | hit rate 3.4% among 340,000 | AID 651820; note: % is set by controls: 0 for no effect and ±100 for the full control effect
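Seed cells (1,000/well) for 4 h; treat with compound and infect with HCVcc-Cre, moi about 0.5. Incubate 44 h, then detect luciferase activity.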
* hit, by the source's call; i = inactive; ? = inconclusive; nt = no result given; [ ] = another dose, or the depositor's remark. Hits are enriched below; roughly 11% of the tested compounds scored in any of these assays. Unless noted, calls come from the whole dose curve; as a rule, active = well fitted inhibition curve with a large enough effect; inconclusive = small, poorly fitted or top-dose-only effect, or another doubt; inactive = no such curve, though single readings can be large or run the other way. Potency is the fitted concentration of half-maximal effect.

SMILES | Pf growth 96h | Pf growth 48h | NS1 inh | Vaccinia mCherry | Vaccinia Venus | HCV inh
COC(=O)C1=C(C(=O)OC)[C@@H]2N(Cc3ccccc3)c3ccccc3[C@@]23C[C@@H](C(=O)OC)N(C(=O)c2cccs2)C3=N1 | ? | 28% | -7% | ? | ? | 12%
COCC(C)n1c(SCC(=O)Nc2cccnc2Cl)nc2ccccc2c1=O (configuration not stated) | nt | nt | nt | -26% | -7% | nt
CCOC(=O)CCCCC(=O)c1[nH]c(=O)[nH]c1Cn1ccnc1 | nt | 0.47µM* | ? | i | -9% | 14%
O=C(NNC(=O)C1CCN(Cc2ccccc2)CC1)c1cccc(Cl)c1 | 0% | 0% | -9% | nt | -19% | 10µM*
CCOC(=O)c1cccc(NC(=O)c2ccc3c(c2)OCO3)c1 | -26% | 64% | -82% | -22% | -26% | ?
O=C(O)c1ccccc1CN1CCC[C@@H](C(=O)O)C1 | nt | nt | 11% | nt | nt | nt
O=C(NNC(=O)c1cccs1)c1ccc2ccccc2c1 | 1.7µM* | 60% | 1% | -9% | -20% | 23%
COCCNc1c2c(nc3c(-c4ccccc4)c(C)nn13)CCCC2 | 9% | ? | -171% | nt | nt | ?
COc1ccc(NC(=S)NN2CCN(C)CC2)cc1OC | 2.3µM* | 24% | 3% | i | -14% | 11%
COc1ccc(NC(=O)NCCc2cccc(Cl)c2)cc1OC | -4% | ? | -1% | nt | nt | -1%
CC(=O)N1CCN(CCS(=O)(=O)c2ccc(Br)cc2)CC1 | 2% | -8% | nt | 18µM* | ? | 19%
COc1cc(OC)c(-c2nn3c(C4CCCCC4)nnc3s2)cc1OC | 44% | 5.2µM* | -78% | nt | nt | ?
CCOc1ccccc1N(C)C(=O)c1cc2c(=O)n(CC)c3ccccc3c2s1 | ? | ? | 11% | nt | nt | 2µM*
CCOC(=O)CN(C(=O)CSc1nnc(CNc2ccc(C)cc2C)n1CC)c1ccccc1 | 9.3µM* | ? | -8% | nt | nt | -15%
CC(C)CC(=O)N1CCN(C(=O)c2ccc(F)cc2)CC1 | 13µM* | 13% | 10% | i | -20% | 0%
COc1ccc(/C=C/C(=O)N2CCCc3ccccc32)c(OC)c1 | ? | ? | -26% | -6% | -15% | -30%
CC(=O)c1ccc2c(c1)CCN2 | nt | nt | nt | -3% | -9% | 32%
COC(=O)c1cc(O)c(OCc2ccccc2)c(O)c1 | 26% | -21% | -11% | -27% | -14% | 23%
CCC(C)N1CC23C=CC(O2)C(C(=O)OC)C3C1=O (configuration not stated) | ? | 0% | -2% | nt | nt | 8%
CCCCc1cc(=O)oc2cc(C)cc(OCC(=O)NCc3cccnc3)c12 | 9.3µM* | 10µM* | -17% | -8% | 0% | ?
CC(C)(C)C(=O)Oc1ccc(S(=O)(=O)Nc2ccccc2C(=O)NCC(=O)O)cc1 | 13µM* | -4% | nt | nt | nt | nt
C#Cc1ccc([C@H]2C=C(C(=O)Nc3ccccc3)O[C@@H](OCc3ccc(CO)cc3)C2)cc1 | 7.4µM* | 7.4µM* | -36% | i | -16% | -9%
O=C(Nc1nc(-c2ccccn2)cs1)c1ccc(F)c(S(=O)(=O)N2CCOCC2)c1 | 0.83µM* | 1.5µM* | nt | nt | nt | 3.5µM*
NC(=O)C1(N2CCCCC2)CCN(C(=O)NC2CCCCC2)CC1 | 15µM* | 0% | 7% | nt | 4% | -10%
C#CCOCCOCCOCCNc1nc(N2CCN(C(=O)CCCCCCCCCCNC(=O)Cn3cc(CCCCCN)nn3)CC2)nc(N2CCN(C(=O)CCCCCCCCCCNC(=O)Cn3cc(CCCCCN)nn3)CC2)n1 | 6.6µM* | 1.7µM* | nt | i | -29% | 11%[8.37 µM]
SMILES | Pf growth 96h | Pf growth 48h | NS1 inh | Vaccinia mCherry | Vaccinia Venus | HCV inh
Cc1ccc(S(=O)(=O)/N=C2\C(=O)c3ccccc3C([O-])=C2n2cc[n+](CCC(C)C)c2)cc1 | 3.3µM* | 13µM* | 6% | ? | ? | 18µM*
CCCc1cc(N2CCC(C(N)=O)CC2)nc(-c2ccccc2)n1 | 23% | 5.2µM* | -2% | -3% | -8% | -2%
Nc1cccc(OCc2nc(N)nc(N)c2-c2ccc(Cl)cc2)c1 | nt | nt | 13% | nt | nt | nt
COc1cc(/C=C2\SC(=O)N(c3ccc(O)cc3)C2=O)cc(OC)c1OC | -2% | -5% | -5% | -30% | -5% | -23%
O=C(Cn1c(=O)c(=O)n(Cc2ccccc2)c2ccc(Cl)cc21)Nc1cc(F)ccc1F | ? | -4% | nt | nt | nt | nt
C[n+]1c2n(c3ccccc31)N=C(c1cc(C(C)(C)C)c(O)c(C(C)(C)C)c1)CS2 | 23% | ? | -3% | ? | 10µM* | ?
O=C(Nc1cnn(Cc2ccc(F)cc2)c1)c1cc(-c2cccs2)on1 | ? | nt | -9% | nt | nt | 8.9µM*
O=C(Cn1cnc2ccccc2c1=O)NCc1ccco1 | 8% | 11% | -3% | -8% | -5% | 19%
CCCN1C(=O)/C(=C\C=C2/Sc3ccccc3N2CC)SC1=S | 49% | 22% | -3% | nt | nt | nt
COc1ccc(-n2nnnc2SCC(=O)N2CCCC2)cc1OC | ? | 1% | -5% | -14% | -9% | 11%
COc1ccc(C2C(C#N)=C(N)N(c3ccccc3)C3=C2C(=O)CCC3)cc1Cn1cc([N+](=O)[O-])cn1 (configuration not stated) | 15µM* | 8.3µM* | 23% | i | -12% | ?
COc1ccc(Cl)cc1NC(=O)CSc1nc(Nc2ccccc2)nc(N2CCOCC2)n1 | 33% | -2% | 10% | nt | nt | 11µM*
CC(C)CC(=O)c1c[nH]c(C(=O)NCc2cccnc2)c1 | ? | 10µM* | nt | -11% | -7% | 4%
COc1cc([N+](=O)[O-])ccc1NC(=S)N1CCOCC1 | ? | -1% | 5% | nt | nt | 3%
CCOC(=O)C1CCCN(C(=O)c2ccccc2Oc2ccccc2)C1 (configuration not stated) | 1.3µM* | -17% | -7% | -16% | -10% | 15%
O=C(NCC1CCCCC1)c1cccc(S(=O)(=O)N2CCCC2)c1 | ? | 10µM* | nt | -1% | -11% | -5%
CN1CCN(C(=O)c2ccc3c(c2)N(Cc2cccc(Cl)c2)C(=O)c2ccccc2S3=O)CC1 (configuration not stated) | nt | nt | 17% | -12% | -8% | -17%
CCCN(CC(=O)Nc1ccccc1OC)C(=O)Cc1ccc2c(c1)CCC2 | ? | 10µM* | nt | nt | nt | 2%
COc1ccc(/C=N/NC(=O)Cc2n[nH]c(=O)[nH]c2=O)cc1 | 36% | 8% | 2% | i | 2% | -12%
CC(C)c1ccc(C(=O)N/N=C/c2cccc(Cl)c2Cl)cc1 | 0% | 48% | -13% | i | -9% | 10%

High-throughput results deposited in PubChem by National Center for Advancing Translational Sciences (NCATS).
